Source: ChEMBL document CHEMBL1961873, “Compounds: GSK PKIS; Assays: Nanosyn kinase panel” (2012)

These compounds were tested against Receptor tyrosine-protein kinase erbB-4 (Homo sapiens) (UniProt Q15303). Settings: at 1 µM.
Sequence of Receptor tyrosine-protein kinase erbB-4 (Homo sapiens) (Q15303 whole entry): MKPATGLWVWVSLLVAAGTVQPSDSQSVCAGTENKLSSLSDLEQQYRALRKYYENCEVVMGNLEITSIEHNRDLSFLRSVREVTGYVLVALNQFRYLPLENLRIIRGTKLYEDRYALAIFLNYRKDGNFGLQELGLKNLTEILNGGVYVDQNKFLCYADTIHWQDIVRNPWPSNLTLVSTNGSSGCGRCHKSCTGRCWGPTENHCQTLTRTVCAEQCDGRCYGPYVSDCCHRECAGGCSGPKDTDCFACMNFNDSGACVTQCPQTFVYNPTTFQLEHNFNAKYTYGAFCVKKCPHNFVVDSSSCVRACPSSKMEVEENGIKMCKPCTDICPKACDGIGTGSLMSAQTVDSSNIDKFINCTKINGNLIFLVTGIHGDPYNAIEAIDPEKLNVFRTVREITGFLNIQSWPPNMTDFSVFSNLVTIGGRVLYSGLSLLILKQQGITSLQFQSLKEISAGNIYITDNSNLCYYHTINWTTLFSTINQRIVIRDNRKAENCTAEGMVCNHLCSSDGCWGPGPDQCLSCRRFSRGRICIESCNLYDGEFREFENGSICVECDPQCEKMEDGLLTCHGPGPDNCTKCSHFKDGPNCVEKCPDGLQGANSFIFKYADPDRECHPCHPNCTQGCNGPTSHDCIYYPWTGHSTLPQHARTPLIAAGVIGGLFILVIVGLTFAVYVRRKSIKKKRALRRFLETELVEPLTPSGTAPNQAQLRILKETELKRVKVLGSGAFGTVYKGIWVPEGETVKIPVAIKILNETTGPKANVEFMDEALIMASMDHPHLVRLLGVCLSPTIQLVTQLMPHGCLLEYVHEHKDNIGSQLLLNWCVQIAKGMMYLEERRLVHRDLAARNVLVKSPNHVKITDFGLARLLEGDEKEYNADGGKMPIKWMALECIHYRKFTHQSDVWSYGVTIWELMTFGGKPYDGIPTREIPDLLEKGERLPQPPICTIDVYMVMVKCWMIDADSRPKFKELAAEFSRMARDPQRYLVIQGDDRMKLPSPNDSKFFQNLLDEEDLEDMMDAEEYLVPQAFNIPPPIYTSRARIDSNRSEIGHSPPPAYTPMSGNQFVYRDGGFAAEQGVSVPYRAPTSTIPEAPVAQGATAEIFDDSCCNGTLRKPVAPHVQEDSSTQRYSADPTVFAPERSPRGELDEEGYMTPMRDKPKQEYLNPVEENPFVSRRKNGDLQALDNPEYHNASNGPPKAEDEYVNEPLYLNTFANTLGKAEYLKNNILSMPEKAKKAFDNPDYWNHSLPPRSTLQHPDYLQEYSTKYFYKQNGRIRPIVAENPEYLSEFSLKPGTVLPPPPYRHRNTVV
Work on Fc1ccc(-c2cc(-c3c[nH]nc3-c3ccccn3)ccn2)cc1 yielded an inhibition of 12.7%.
Clc1ccc(-c2nn3ncccc3c2-c2ccnc(Nc3ccccc3)n2)cc1 showed an inhibition of 69.5%.
CC1=C(C(=O)Nc2cc(Cl)c3[nH]ncc3c2)C(c2ccc(C(F)(F)F)cc2)CC(=O)N1 (stereo unspecified) was tested, and the inhibition was 31.2%.
Compound CC(C)(CO)CNC(=O)c1ccc2c(c1)/C(=N/Nc1ccc(S(N)(=O)=O)cc1)C(=O)N2 has an inhibition of 7.73%.
For COc1cccc(-c2c[nH]c3c(N/N=C/c4ccncc4)ncnc23)c1, the inhibition was 21.9%.
Cc1ccc(O)cc1Nc1ccnc2cc(-c3ccccn3)ccc12 gave an inhibition of 75.6%.
Work on Cc1cccc2c1NC(=O)/C2=N\Nc1ccc(S(N)(=O)=O)cc1 yielded an inhibition of 11%.
With CN1CCC(n2cnc(-c3ccc(F)cc3)c2-c2ccnc(Nc3ccccc3)n2)CC1 the inhibition was 27.2%.
Compound COc1ccc2[nH]c3c4[nH]c5ccc(OC)cc5c4c4c(c3c2c1)C(=O)NC4=O has an inhibition of 45.9%.
With CNC(=O)c1cncc(/C=C/c2ccccc2Cl)c1 the inhibition was 8.96%.
Work on COC(=O)Nc1nc2ccc(Oc3ccc(NC(=O)Nc4cccc(Cl)c4)cc3)cc2[nH]1 yielded an inhibition of 9.87%.
Work on COc1ccc(-c2cc(-c3c[nH]nc3-c3ccccn3)ccn2)cc1 yielded an inhibition of 10.6%.
In the case of CCn1c(-c2nonc2N)nc2ccccc21, the inhibition is reported as 12.3%.
Work on COc1ccc(CNC(=O)c2ccc(-c3cc(-c4nnc(C)o4)ccc3C)cc2)cc1 yielded an inhibition of 7.19%.
Compound Fc1cccc(COc2ccc(Nc3ncnc4sc(-c5ccco5)cc34)cc2Cl)c1 has an inhibition of 75.8%.
Compound CCn1c(-c2nonc2N)nc2c(C#CC(C)(C)O)ncc(OC3CCNCC3)c21 has an inhibition of 10.3%.
CNC(=O)c1cc(-c2ccc(F)cc2)cc(-c2ccc(S(=O)(=O)N3CCCC3)cc2)c1N was tested, and the inhibition was 10.4%.
Work on COc1cc(N2CCN(C(C)C)CC2)ccc1Nc1nc(Nc2ccc(F)cc2C(N)=O)c2cc[nH]c2n1 yielded an inhibition of 76.8%.
CCn1c(-c2nonc2N)nc2cnc(Oc3cccc(NC(=O)c4ccc(N(C)C)cc4)c3)cc21 was tested, and the inhibition was 9.63%.
COc1ccc2c(-c3ccnc(Nc4cccc(OC(F)(F)F)c4)n3)cnn2n1 was tested, and the inhibition was 9.71%.
Compound NS(=O)(=O)c1ccc(N/N=C2\C(=O)Nc3ccc4ncccc4c32)cc1 has an inhibition of 10.4%.
Compound O=C(Nc1n[nH]c2cc(-c3ccc(F)cc3)ccc12)C1CC1 has an inhibition of 11.6%.
For c1cc(-c2cnn3nc(N4CCOCC4)ccc23)nc(NC2CC2)n1, the inhibition was 15.3%.
With CCc1nn2ncccc2c1-c1ccnc(NC2CC2)n1 the inhibition was 8.22%.
CN1CCC(n2cnc(-c3ccc(F)cc3)c2-c2ccnc(N)n2)CC1 was tested, and the inhibition was 18.6%.
Compound COc1ccc(-c2cc3c(N)ncnc3o2)cc1 has an inhibition of 1.85%.
COc1ccc(-c2oc3ncnc(N)c3c2-c2ccc(NC(=O)Nc3cc(C(F)(F)F)ccc3F)cc2)cc1 showed an inhibition of 14.6%.
COc1cc(Nc2nccc(Nc3ccc4c(C)n[nH]c4c3)n2)cc(OC)c1OC showed an inhibition of 27.6%.
For COC(=O)c1sc(-n2cnc3cc(OC)c(OC)cc32)cc1OCc1ccccc1C(F)(F)F, the inhibition was 11%.
N#Cc1c(NC(=O)c2ccc(F)cc2)sc2c1CCCC2 showed an inhibition of 7.46%.
In the case of NS(=O)(=O)c1ccc(Nc2ncc(-c3ccccc3)o2)cc1, the inhibition is reported as 10.5%.
Work on CCn1cc(-c2ccnc3[nH]ccc23)c(-c2cccc(NC(=O)Nc3ccc(OCc4ccccc4)cc3)c2)n1 yielded an inhibition of 63.5%.
In the case of c1ccc(-c2nc3n(c2-c2ccc4c(c2)OCO4)CCC3)nc1, the inhibition is reported as 1.72%.

What follows are compounds tested against Tyrosine-protein kinase Fer (Homo sapiens) (UniProt P16591). Settings: at 0.1 µM.
Sequence of Tyrosine-protein kinase Fer (Homo sapiens) (P16591 whole entry, looked up): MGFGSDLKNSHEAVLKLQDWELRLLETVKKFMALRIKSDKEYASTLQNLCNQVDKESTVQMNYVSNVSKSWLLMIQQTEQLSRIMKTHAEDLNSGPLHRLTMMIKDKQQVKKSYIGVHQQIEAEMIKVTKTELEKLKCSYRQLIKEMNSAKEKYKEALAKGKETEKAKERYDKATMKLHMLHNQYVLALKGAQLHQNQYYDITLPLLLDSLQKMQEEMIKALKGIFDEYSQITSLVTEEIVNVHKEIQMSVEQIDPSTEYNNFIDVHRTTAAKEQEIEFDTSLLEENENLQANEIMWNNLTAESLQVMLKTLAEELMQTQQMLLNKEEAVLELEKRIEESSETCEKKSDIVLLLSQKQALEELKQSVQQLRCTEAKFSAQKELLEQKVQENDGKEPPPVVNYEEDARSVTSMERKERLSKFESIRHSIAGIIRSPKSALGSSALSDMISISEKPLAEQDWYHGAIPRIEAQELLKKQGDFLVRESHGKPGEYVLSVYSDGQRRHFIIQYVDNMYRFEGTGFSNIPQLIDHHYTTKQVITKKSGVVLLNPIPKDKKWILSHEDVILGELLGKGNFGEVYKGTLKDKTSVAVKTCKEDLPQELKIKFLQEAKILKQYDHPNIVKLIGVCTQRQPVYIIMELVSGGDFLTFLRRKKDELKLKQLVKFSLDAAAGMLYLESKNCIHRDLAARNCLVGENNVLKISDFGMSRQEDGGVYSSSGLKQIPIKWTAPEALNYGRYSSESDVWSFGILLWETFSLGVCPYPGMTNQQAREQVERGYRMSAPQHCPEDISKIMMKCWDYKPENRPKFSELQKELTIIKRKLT
In the case of Fc1ccc(-c2cc(-c3c[nH]nc3-c3ccccn3)ccn2)cc1, the inhibition is reported as 4.53%.
Work on Clc1ccc(-c2nn3ncccc3c2-c2ccnc(Nc3ccccc3)n2)cc1 yielded an inhibition of 1.86%.
CC1=C(C(=O)Nc2cc(Cl)c3[nH]ncc3c2)C(c2ccc(C(F)(F)F)cc2)CC(=O)N1 (stereo unspecified) showed an inhibition of 4.27%.
Work on CC(C)(CO)CNC(=O)c1ccc2c(c1)/C(=N/Nc1ccc(S(N)(=O)=O)cc1)C(=O)N2 yielded an inhibition of -7.05%.
COc1cccc(-c2c[nH]c3c(N/N=C/c4ccncc4)ncnc23)c1 was tested, and the inhibition was 4.27%.
With Cc1ccc(O)cc1Nc1ccnc2cc(-c3ccccn3)ccc12 the inhibition was 5.39%.
Cc1cccc2c1NC(=O)/C2=N\Nc1ccc(S(N)(=O)=O)cc1 was tested, and the inhibition was 1.4%.
CN1CCC(n2cnc(-c3ccc(F)cc3)c2-c2ccnc(Nc3ccccc3)n2)CC1 showed an inhibition of 1.86%.
Compound COc1ccc2[nH]c3c4[nH]c5ccc(OC)cc5c4c4c(c3c2c1)C(=O)NC4=O has an inhibition of 29.1%.
For CNC(=O)c1cncc(/C=C/c2ccccc2Cl)c1, the inhibition was 2.91%.
COC(=O)Nc1nc2ccc(Oc3ccc(NC(=O)Nc4cccc(Cl)c4)cc3)cc2[nH]1 was tested, and the inhibition was 1.61%.
COc1ccc(-c2cc(-c3c[nH]nc3-c3ccccn3)ccn2)cc1 gave an inhibition of 3.16%.
CCn1c(-c2nonc2N)nc2ccccc21 showed an inhibition of 5.9%.
With COc1ccc(CNC(=O)c2ccc(-c3cc(-c4nnc(C)o4)ccc3C)cc2)cc1 the inhibition was 2.8%.
Compound Fc1cccc(COc2ccc(Nc3ncnc4sc(-c5ccco5)cc34)cc2Cl)c1 has an inhibition of 1.71%.
CCn1c(-c2nonc2N)nc2c(C#CC(C)(C)O)ncc(OC3CCNCC3)c21 gave an inhibition of -0.68%.
CNC(=O)c1cc(-c2ccc(F)cc2)cc(-c2ccc(S(=O)(=O)N3CCCC3)cc2)c1N gave an inhibition of 2.99%.
COc1cc(N2CCN(C(C)C)CC2)ccc1Nc1nc(Nc2ccc(F)cc2C(N)=O)c2cc[nH]c2n1 showed an inhibition of 62.8%.
Work on CCn1c(-c2nonc2N)nc2cnc(Oc3cccc(NC(=O)c4ccc(N(C)C)cc4)c3)cc21 yielded an inhibition of 1.16%.
COc1ccc2c(-c3ccnc(Nc4cccc(OC(F)(F)F)c4)n3)cnn2n1 showed an inhibition of 4.88%.
In the case of NS(=O)(=O)c1ccc(N/N=C2\C(=O)Nc3ccc4ncccc4c32)cc1, the inhibition is reported as 3.38%.
With O=C(Nc1n[nH]c2cc(-c3ccc(F)cc3)ccc12)C1CC1 the inhibition was 5.3%.
c1cc(-c2cnn3nc(N4CCOCC4)ccc23)nc(NC2CC2)n1 showed an inhibition of 0.53%.
Compound CCc1nn2ncccc2c1-c1ccnc(NC2CC2)n1 has an inhibition of 0.5%.
For CN1CCC(n2cnc(-c3ccc(F)cc3)c2-c2ccnc(N)n2)CC1, the inhibition was 1.42%.
COc1ccc(-c2cc3c(N)ncnc3o2)cc1 gave an inhibition of -0.15%.
With COc1ccc(-c2oc3ncnc(N)c3c2-c2ccc(NC(=O)Nc3cc(C(F)(F)F)ccc3F)cc2)cc1 the inhibition was 8.1%.
COc1cc(Nc2nccc(Nc3ccc4c(C)n[nH]c4c3)n2)cc(OC)c1OC was tested, and the inhibition was 6.42%.
In the case of COC(=O)c1sc(-n2cnc3cc(OC)c(OC)cc32)cc1OCc1ccccc1C(F)(F)F, the inhibition is reported as 1.07%.
Work on N#Cc1c(NC(=O)c2ccc(F)cc2)sc2c1CCCC2 yielded an inhibition of 0.75%.
NS(=O)(=O)c1ccc(Nc2ncc(-c3ccccc3)o2)cc1 gave an inhibition of 2.73%.
CCn1cc(-c2ccnc3[nH]ccc23)c(-c2cccc(NC(=O)Nc3ccc(OCc4ccccc4)cc3)c2)n1 gave an inhibition of 0.08%.
c1ccc(-c2nc3n(c2-c2ccc4c(c2)OCO4)CCC3)nc1 was tested, and the inhibition was 2.91%.
